# Sampled rows, rich in hits. Any-hit rate of the full collection: about 10%.
# G9a block: G9a (human) methyltransferase inhibition | AID 504332 | G9a H3K9 monomethylation, AlphaScreen, 2 h | Potency, µM (top dose mostly 102 µM), for inactives: at the highest dose activity, negative = inhibition, usual class: inhibitors | actives 8.8% (n = 350,000) | Q96KQ7; further: on the % scale 0 is the no-effect control and ±100 the full control effect; nearly all actives have a fitted effect of over 75% in size
# Target sequence (Q96KQ7 913-1193 limits assumed): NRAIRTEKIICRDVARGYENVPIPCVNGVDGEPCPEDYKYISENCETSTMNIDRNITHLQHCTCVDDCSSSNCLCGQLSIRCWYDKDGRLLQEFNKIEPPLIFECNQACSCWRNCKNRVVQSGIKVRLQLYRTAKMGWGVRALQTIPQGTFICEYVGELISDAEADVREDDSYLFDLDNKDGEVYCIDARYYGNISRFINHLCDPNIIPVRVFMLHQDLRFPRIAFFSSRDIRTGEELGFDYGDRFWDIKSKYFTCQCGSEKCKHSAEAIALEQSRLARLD
#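 Quantitative HTS format: methyltransferase activity on a biotin-tagged H3K9 peptide is measured by AlphaScreen, using a rabbit anti-monomethyl-H3K9 antibody with streptavidin donor and anti-IgG acceptor beads. Final levels are 20 nM enzyme, 500 nM peptide, 20 uM SAM; 2 h RT.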
# BAZ2B block: inhibitors of human BAZ2B bromodomain. Q9UIF8. AlphaScreen BAZ2B-H3K14Ac peptide displacement. Potency, µM (titrated, usually from 114 µM), for inactives: at the highest dose activity change, negative = inhibition, hits mostly inhibitors. actives 4.4% (n = 360,000). AID 504333; further: on the % scale 0 is the no-effect control and ±100 the full control effect; nearly all actives have a fitted effect of over 60% in size
#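 AlphaScreen luminescence quantifies BAZ2B engagement of H3K14Ac peptide; the protein and biotinylated peptide are both at 50 nM final, buffer PBS pH 7.4 with 0.01% Tween-20, all steps at room temperature.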
# HP1b chromo inh: blocks HP1-beta chromodomain binding to methylated histone tails. P83916. AlphaScreen HP1-beta / biotin-H3K9me3 peptide binding. Potency, µM (doses to about 114 µM), for inactives: top-dose activity change, negative = inhibition, most hits filed as inhibitors. AID 540317. actives 0.56% (n = 390,000); further: nearly all actives have a fitted effect of over 70% in size
# Target sequence (P83916 whole entry, looked up): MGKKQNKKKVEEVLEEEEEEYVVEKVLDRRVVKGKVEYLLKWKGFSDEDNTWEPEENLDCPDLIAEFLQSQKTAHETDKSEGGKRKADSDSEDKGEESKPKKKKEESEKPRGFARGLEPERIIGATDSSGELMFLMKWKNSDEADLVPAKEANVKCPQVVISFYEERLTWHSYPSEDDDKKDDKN
#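 Compound inhibition of the preformed complex between 50 nM HP1-beta and 50 nM biotinylated H3K9me3 peptide was read by AlphaScreen. Buffer was PBS pH 7.4 with 0.01% Tween-20. Incubations ran 30 min at room temperature, with 10 ug/mL donor/acceptor beads.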
# GLS inhibitor: blocks human kidney-isoform glutaminase activity | actives 0.21% (n = 410,000) | Potency, µM (highest dose often 45.5 µM), for the others: top-dose activity change, negative = inhibition, most hits filed as inhibitors | GLS enzymatic activity, qHTS titration; further: on the % scale 0 is the no-effect control and ±100 the full control effect
#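 Glutamate formation by hKGA was monitored fluorometrically using coupled glutamate oxidase, HRP and Amplex Red. Substrate was added as 1 mM L-glutamine solution; incubation was 30 min at RT after an initial read.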
# JMJD2A Tudor: JMJD2A Tudor domain (human) inhibition. O75164. Potency, µM (doses to about 114 µM), inactives show top-dose activity change, negative = inhibition, actives largely listed as inhibitors. AID 504339. actives 4.4% (n = 390,000). AlphaScreen JMJD2A-Tudor / H3K4me3 peptide binding; further: on the % scale 0 is the no-effect control and ±100 the full control effect; nearly all actives have a fitted effect of over 50% in size
# An asterisk follows results filed as active; ? = inconclusive; · = no result shown; [ ] = remark or other dose. The call rests on the fitted dose curve; in most records, active means well fitted curve in the direction sought with a large enough effect; inconclusive means small, poorly fitted or top-dose-only effect, or another doubt; inactive means no such curve, though single readings can be large; an effect the other way counts as inactive or inconclusive. Potency means the concentration at half of the fitted maximal effect.
SMILES,G9a block,BAZ2B block,HP1b chromo inh,GLS inhibitor,JMJD2A Tudor
COc1ccc2nc(SC(C)C(=O)NC3CCCCC3)[nH]c2c1 (configuration not stated),-4.2%[0.501 µM],4.4%,30.5%,-14.4%,-3.6%
COc1cccc(N2CCN(C(=S)NCCc3ccccc3)CC2)c1,-3.3%,-26.8%,7.5%,22.2%,-4.1%
COc1ccc(C2/C(=C(/O)c3ccc4c(c3)CC(C)O4)C(=O)C(=O)N2Cc2cccnc2)cc1 (configuration not stated),39.8µM*,-36.2%,54.0%,-6.8%,-20.5%
CC(C(=O)Nc1cc([N+](=O)[O-])ccc1Cl)N1CCN(c2ccc(O)cc2)CC1 (configuration not stated),7.94µM*,-34.3%,70.8µM*,30.7%,25.1µM*
O=C(O)C1CSC2(CCN(Cc3ccccc3)CC2)N1 (configuration not stated),7.08µM*,56.2µM*,?,-1.0%,10µM*
CC1CCCC2(C1)NC(=S)N(c1ccccc1)N2 (configuration not stated),?,-3.6%,50.8%,16.4%,79.4µM*
CCOC(=O)C1=C(CN2CCN(C(=O)c3ccco3)CC2)NC(=O)NC1c1ccc(OC)cc1 (configuration not stated),-44.8%,-26.6%,36.5%,12.4%,-12.4%
CN(C)c1ccc(C2CC(=O)C=C(Nc3ccccc3N)C2)cc1 (configuration not stated),·,44.7µM*,-5.8%,28.1%,?
CCOc1cccc(NC(=O)/C(C#N)=C\c2cccnc2)c1,70.8µM*,?,26.3%,?,-6.2%
CN(C)c1ccc(NC(=O)C2C3C=CC(C3)C2C(=O)O)cc1 (configuration not stated),22.4µM*,35.5µM*,1.3%,45.7%,?
Cc1nnc(CN(C)C(=O)CC2C(=O)NCCN2Cc2ccccc2C)o1 (configuration not stated),35.5µM*,-19.0%,43.6%,16.2%,-6.9%
COC(=O)c1cc(OC)c(OC)cc1N1C(=O)CCCC1=O,-1.6%,-5.8%,29.1%,-11.3%,-14.1%
c1ccc(Cn2ccnc2-c2ccco2)cc1,1.0%[59 µM],-30.1%,4.7%,9.1%,-16.6%
S=C1NC(c2cccs2)=CC(c2ccc(Br)cc2)N1 (configuration not stated),15.8µM*,?,-16.0%,?,?
CN(C)/C=N/c1cc(=O)n(C)c(=O)n1Cc1ccccc1,12.7%,-3.2%,41.1%,-10.1%,-0.7%
C[C@H](CO)N1C[C@H](C)[C@@H](CN(C)S(C)(=O)=O)Oc2ccc(NS(=O)(=O)c3ccccc3)cc2C1=O,·,·,34.0%,-1.2%,-10.5%
COc1ccc2cc(C(=O)N(C)CC(=O)Nc3ccccc3Br)ccc2c1,8.91µM*,3.2%,36.7%,18.1%,-10.7%
CCn1c(SCC(=O)Nc2ccc(OC)c(OC)c2)nc2c(c1=O)SCC2,·,-34.6%,24.8%,0.4%,-4.9%
CN(c1ccccc1)S(=O)(=O)c1cccc(NC(=O)CCN2C(=O)C3CCCCC3C2=O)c1 (configuration not stated),2.2%,-9.3%,35.9%,5.4%,-16.1%
CC/C(=C(/c1ccccc1)c1ccc(OCCN(C)C)cc1)c1ccccc1,22.4µM*,·,·,·,·
Cc1cccc(N=Nc2c(C)c(C#N)c(O)[nH]c2=O)c1,50.1µM*,-33.3%,3.2%,18.8%,-33.7%
COC(=O)[C@H](CC(C)C)NCc1cccc(CN[C@@H](CC(C)C)C(=O)OC)c1,-1.0%,3.7%,52.0%,11.3%,9.1%
CCN(CC)C(=O)CSc1nc(-c2cccs2)cc(-c2cccs2)c1C#N,3.98µM*,-7.2%,-30.0%,?,0.8%[57.1 µM]
CCn1c(SCC(=O)Nc2ccccc2N2CCOCC2)nnc1-c1ccccc1,-5.4%[12.7 µM],2.8%,8.5%,-1.2%,-16.9%
Cc1cccc(CS(=O)(=O)c2ncc(Cl)c(C(=O)Nc3c(C)cccc3C)n2)c1,35.5µM*,-16.9%,87.6%,0.6%,-8.9%
SMILES,G9a block,BAZ2B block,HP1b chromo inh,GLS inhibitor,JMJD2A Tudor
CCC(C(=O)NC1CCCC1)N(C(=O)Cn1nnc(-c2ccc(C)o2)n1)c1ccc(OC)cc1 (configuration not stated),6.4%,3.1%,11.0%,14.9%,-10.7%
COc1ccccc1C(=O)Nc1nnc(-c2ccc3c(c2)CCCC3)o1,-5.4%,7.2%,46.7%,0.4%,-27.6%
CC1=NOC(=O)/C1=C/c1ccc(O)c(Br)c1,44.7µM*,56.2µM*,1.8%,-12.6%,-22.7%
CCn1cc(C(=O)O)c(=O)c2cc(F)c(N3CCN(C(=S)NC(=O)c4ccc(F)cc4)CC3)cc21,·,?,42.3%,8.5%,-19.1%
O=[N+]([O-])c1ccc(C=NNc2ccccc2)cc1,·,·,?,?,25.1µM*
O=C(Nc1ccc2c(c1)OCO2)c1cc(-c2ccncc2)nc2ccccc12,50.1µM*,?,?,4.6%,?
COc1ccc(CCNCC(=O)N2C(C)CCCC2C)cc1OC (configuration not stated),-10.1%,79.4µM*,?,2.6%,0.794µM*
O=C(c1ccco1)N1CCN(C(=O)C2CC(c3ccccc3F)=NO2)CC1 (configuration not stated),?,-18.8%,27.6%,-7.1%,-9.0%
COc1cc(OC)c2ccc(=O)oc2c1C(CC(=O)N1CCCC1)c1ccc2c(c1)OCO2 (configuration not stated),?,-24.1%,-34.8%,?,?
Cc1nnc(N/N=C\c2ccc(-c3cccc(C(=O)O)c3)o2)n1N,39.8µM*,79.4µM*,-9.0%,16.9%,25.1µM*
CCn1c(=O)c(C(=O)CN2CCN(S(=O)(=O)c3ccc(C)cc3C)CC2)c(N)n(Cc2ccccc2)c1=O,44.7µM*,-30.6%,23.6%,7.3%,-21.4%
CC12CCC(C/C1=N\N=C1\NC(=O)/C(=C\c3cccc(Br)c3)S1)C2(C)C (configuration not stated),1.26µM*,-27.8%,-14.3%,-13.0%,?
CN(C)c1ccc(C(=C2C=CC(=[N+](C)C)C=C2)c2ccc(N(C)C)cc2)cc1,?,·,·,1.7%,·
O=C(NCC1CCCO1)C(c1ccc(F)cc1)N(CCCN1CCOCC1)C(=O)c1ccc(-c2ccccc2)[nH]1 (configuration not stated),?,-27.2%,31.8%,0.3%,-16.8%
CC(=O)c1ccc(N2CCN(Cc3nc4ccccc4[nH]3)CC2)cc1,39.4%,-20.3%,28.1%,-4.5%,-21.2%
c1ccc(C[n+]2csc3ccccc32)cc1,?,?,23.1%,36.5%,?
CCn1c(SCC(=O)N2CCN(c3ccc(Cl)cc3)CC2)nc2ccccc2c1=O,2µM*,50.1µM*,-18.9%,0.7%,-31.5%
CCn1c(Cn2nnc(-c3ccccc3)n2)nnc1SCC(=O)Nc1ccc(N(C)C)cc1,12.6µM*,-4.8%,22.8%,8.7%,-26.5%
CC(C)Cn1nc(NC(=O)c2cccs2)c2cc3ccccc3nc21,·,84.4%,57.2%,1.0%,51.4%
Cn1c(=O)c2[nH]c(-c3ccccc3)nc2n(C)c1=O,7.5%[59 µM],7.7%,·,·,·
S=c1[nH]c2cc(Cl)ccc2s1,1.78µM*,-1.2%[57.1 µM],-8.9%,-20.8%,?
CCSc1nc2sc3c(c2c(=O)n1-c1ccccc1)CCN(C)C3,79.4µM*,-35.3%,14.7%,3.9%,-23.6%
CC(C)(C)c1ccc(C(=O)NCCOc2ccccc2)cc1,·,?,24.3%,6.3%,-13.7%
N#Cc1c(C(F)(F)F)cc(-c2cccs2)nc1SCC(=O)O,·,1.2%,54.4%,6.0%,4.8%

# Assay outcomes as filed in PubChem BioAssay.
